Key:
Conditions in all cases: concentration: 1 μM, replicates: in singlicate; n = 1
[1] = system: TAOK2
[2] = system: TAOK3
[3] = system: TBK1
[4] = system: TEC
[5] = system: TESK1
[6] = system: TGFBR1
[7] = system: TGFBR2
[8] = system: TIE1
[9] = system: T1, TIE2
T1 construct: gene TEK

[10] = system: TLK1
[11] = system: TLK2
[12] = system: TNIK
[13] = system: TNK1
[14] = system: TNK2
[15] = system: TNNI3K
[16] = system: T2, TRKA
T2 construct: gene NTRK1

[17] = system: TRKB
[18] = system: T3, TRKC
T3 construct: gene NTRK3

[19] = system: TRPM6
[20] = system: TSSK1B
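Further: KINOMEscan kinase panel screen.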

SMILES	%Inh [1] [%]	%Inh [2] [%]	%Inh [3] [%]	%Inh [4] [%]	%Inh [5] [%]	%Inh [6] [%]	%Inh [7] [%]	%Inh [8] [%]	%Inh [9] [%]	%Inh [10] [%]	%Inh [11] [%]	%Inh [12] [%]	%Inh [13] [%]	%Inh [14] [%]	%Inh [15] [%]	%Inh [16] [%]	%Inh [17] [%]	%Inh [18] [%]	%Inh [19] [%]	%Inh [20] [%]
COc1cc2c(cc1OCCN1CCN(C)CC1)ncc1c3ccc(C#N)cc3[nH]c21	13	0	83	0	0	0	0	0	6	37	0	91	8	0	2	99.8	97.2	83	0	34
CCn1cnc2c(N)ncnc21 [GW345098]	4	0	39	11	4	0	12	6	2	22	0	17	7	10	4	24	0	7	81	20
CN(C1=C(c2ccccc2)C(=O)NC1=O)c1ccccc1 [SB-334860]	0	0	29	7	67	26	0	0	5	20	6	4	7	18	20	18	0	0	31	11
Cn1cc(-c2ccc3c(c2)CCN3C(=O)Cc2ccccc2Cl)c2c(N)ncnc21 [GSK2608885]	0	47	14	100	43	8	23	96	97.4	29	0	69	100	74	64	42	0	0	33	17
N#Cc1c(N2CCOCC2)sc(-c2ccn[nH]2)c1-c1ccc(Cl)cc1	0	0	12	12	0	19	0	0	5	11	0	0	0	0	0	12	6	8	0	0
Nc1nc(-c2ccc3c(N)n[nH]c3c2)cc(N2CCCC2)n1 [GSK2227430]	0	0	18	0	2	0	0	0	0	3	0	0	0	0	0	0	0	0	0	0
O=c1cc(N2CCOCC2)nc2n(Cc3cccc(F)c3)ccn12 [GSK2297430]	0	0	0	0	19	0	13	7	0	6	0	0	0	18	0	54	27	6	0	12
COCCNC(=O)c1ccc(-c2cc(C(=O)NC3CC3)cc(F)c2C)cc1 [GW868318]	16	32	34	11	26	0	6	17	17	14	0	0	40	16	11	27	43	30	20	0
CC(C)(C)n1cnc2c(N)ncnc21 [SKF-97359]	0	0	19	0	0	30	0	0	17	67	2	0	16	40	0	74	47	18	3	0
O=C1Cc2cc(Nc3nc(NCc4cccc(S(=O)(=O)C(F)(F)F)c4)ncc3C(F)(F)F)ccc2N1	0	0	0	0	0	0	2	0	0	0	3	0	0	10	0	17	0	10	0	19
